Screening data (PubChem)
Rows were chosen to be rich in hits. Some 2.3% of all compounds tested hit in one or more screens of this group.
697 NFkB inh = lowers PMA/ionomycin-induced NF-kB signal in 697 B cells; 697 B-cell NF-kB luciferase reporter, 16 h; 330,000 tested, 0.33% active; inhibition, % at 4 µM; AID 435022; in the data active means inhibition above about 35%
aSyn 5UTR inh = MLPCN primary screen, SNCA 5' untranslated region; alpha-synuclein 5'UTR reporter, inhibitor activity; inhibition, % (tested at 7.5 µM); 300,000 tested, 0.82% active; AID 1813; in the data active means inhibition above about 60%;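 further: H4 neuroglioblastoma cells stably carrying SNCA 5'UTR luciferase fusion; 0% = DMSO wells and 100% = positive control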
Jurkat NFkB inh = inhibitors of the PMA/ionomycin-induced NF-kB reporter in Jurkat cells. AID 435003. inhibition, % at 4 µM. 330,000 tested, 0.53% active. PMA/ionomycin-induced NF-kB luciferase reporter, luminescence; in the data active means inhibition above about 50%
TAG inh = inhibitors of triacylglycerol accumulation | 230,000 tested, 0.66% active | inhibition, % at 12.5 µM | AID 651582 | H9c2 cells, Nile Red lipid (TAG) fluorescence; cells loaded with 200 µM oleic acid;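 active means pattern-corrected inhibition of lipid staining of at least 50% with the nuclear-stain viability signal not falling by more than 50%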;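 further: 0% = DMSO wells and 100% = triacsin C control wells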
Gli-Sufu block = Gli-Sufu pathway antagonism | Sufu-KO-LIGHT fibroblasts, Gli luciferase reporter luminescence | inhibition, % at 5 µM | 340,000 tested, 0.74% active;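 active means inhibition above about 55%, limit read from the data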;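 further: 0% = DMSO-treated cells and 100% = wells with medium but no cells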
Shn3 inh set2 = inhibitors of Schnurri-3 3'UTR reporter in osteoblasts. inhibition, % at 12.5 µM. AID 588674. Clone20 osteoblast Shn3 3'UTR firefly luciferase, 24 h. 360,000 tested, 0.52% active;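 active means mean inhibition of at least 75% with every replicate also reaching 75%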;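 further: 0% = median of neutral control wells and 100% = pilot-screen positive control compound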
Jurkat NFkB conf = inhibitors of the PMA/ionomycin-induced NF-kB reporter in Jurkat cells, retest | Jurkat NF-kB luciferase, 16 h | inhibition, % at 4 µM | shares compounds with Jurkat NFkB inh | AID 435020 | 2,700 tested, 27% active;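 active means inhibition reaching about 45% at 4 µM in either replicate, limit read from the data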;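 further: plate controls were PMA/ionomycin stimulated DMSO wells for no effect and unstimulated DMSO wells for full effect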
Numbers without * were called inactive; / = no result given.

SMILES | 697 NFkB inh | aSyn 5UTR inh | Jurkat NFkB inh | TAG inh | Gli-Sufu block | Shn3 inh set2 | Jurkat NFkB conf
COc1ccc(/C=N/NC(=S)NCC2CCCO2)cc1 (stereo not drawn) | -30.7 | 5.1 | -10.1 | -5.3 | 4.0 | 4.4 | /
COCCn1c(C)cc(C(=O)CSc2nc(C)cc(C)c2C#N)c1C | -6.0 | -2.3 | 0.2 | 1.4 | 11.6 | 60.9 | /
COc1ccc(/C=c2/sc3n(c2=O)C(c2ccccc2OC)C2=C(N=3)c3ccccc3CC2)cc1O (stereo not drawn) | -15.1 | 94.3* | 70.2* | / | 14.8 | 10.0 | 51.3*
CCCCn1c(N)c(N(CC(C)C)C(=O)c2ccc(N(C)S(=O)(=O)c3ccc(C)cc3)cc2)c(=O)[nH]c1=O | 22.9 | -9.2 | -2.0 | 4.3 | -4.2 | -20.5 | /
N#Cc1cc2c(nc1SCC(=O)O)CCCCC2 | 15.0 | -0.5 | -14.7 | 7.3 | 2.7 | 5.8 | /
CC(C)CCn1c(CN2CC(C)OC(C)C2)nc2c1c(=O)n(C)c(=O)n2C (stereo not drawn) | 8.2 | 15.5 | -7.6 | 5.9 | 7.8 | 3.8 | /
O=C(NCCc1cccc(Cl)c1)c1cccs1 | -93.1 | -115.2 | -92.1 | -4.1 | -79.4 | -31.7 | /
Cc1ccc(CN=C2Nc3ccccc3CS2)cc1 | -208.3 | -26.2 | -170.8 | -90.4 | -157.4 | -8.4 | -80.3
COc1ccc(-c2nn(C)c3sc(C(=O)NCc4ccco4)cc23)cc1OC | 26.2 | 0.1 | -8.5 | 3.7 | -4.9 | 0.1 | /
COc1ccc(S(=O)Cc2ccc(C(=O)N3CCN(c4cccc(C)c4C)CC3)o2)cc1 (stereo not drawn) | -117.8 | 35.8 | 50.6* | / | 25.6 | 39.8 | 20.1
COc1cc(NS(=O)(=O)c2ccc(OC)c(C)c2C)c(OC)cc1Cl | -44.3 | -25.9 | 58.4* | 5.6 | 20.3 | 67.1 | 50.9*
Cc1csc(SCC(=O)NC(C)C2CC3CCC2C3)n1 (stereo not drawn) | -1.7 | -11.1 | -7.4 | -13.1 | 2.1 | -5.8 | /
O=C(N/N=C/c1ccsc1)c1cc(-c2ccncc2)nc2ccccc12 | -75.2 | -10.9 | 55.3* | 26.7 | 44.5 | 9.7 | 19.1
COc1ccc(NC(=O)Cn2nnc(-c3ccccc3NS(=O)(=O)c3ccc(OC)cc3)n2)cc1 | -54.1 | 106.5* | 71.6* | / | 6.6 | 25.6 | 64.4*
COc1ccc(/C(C)=N/N=C2/NC(=O)CC(C(=O)O)S2)cc1F (stereo not drawn) | 9.4 | -4.9 | -1.2 | -11.6 | 3.7 | 7.4 | /
COc1ccc(-c2cc(-c3cc(C)ccc3O)[nH]n2)cc1 | 10.0 | -248.7 | 77.4* | -9.3 | 42.9 | -18.7 | 38.2
Oc1ccc(-c2csc(Nc3ncccn3)n2)cc1 | -207.6 | -153.7 | -158.9 | 9.5 | -36.4 | -71.6 | -59.4
O=C(Nc1nc(-c2ccccc2)cs1)c1ccc(N2CCOCC2)c([N+](=O)[O-])c1 | 11.9 | -26.0 | 52.2* | / | 45.4 | 81.9 | 57.1*
O=C(NCc1ccc(Cl)cc1)c1cc([N+](=O)[O-])ccc1Cl | 15.3 | -32.1 | 60.2* | 8.9 | -11.0 | 2.6 | 11.6
CCOc1ccccc1Oc1nc(-c2ccccc2O)nc2ccccc12 | 10.8 | 19.0 | 0.6 | / | 2.2 | 5.4 | /
CC(=O)c1cc2c(cc1NC(=O)Cn1nc(-c3ccc(C)cc3)ccc1=O)OCO2 | -19.1 | 9.6 | 53.4* | / | 18.9 | -6.0 | 14.4
Cc1ccc(S(=O)(=O)NCc2ccc(C(=O)N3CCN(c4ccc([N+](=O)[O-])cc4)CC3)cc2)cc1 | 0.5 | 17.4 | 58.7* | / | 26.3 | 90.1* | 53.3*
COc1cc(OC)cc(C(=O)NCC(=O)N2CC=C(c3ccccc3)CC2)c1 | -43.8 | / | 69.9* | 14.6 | -13.3 | 8.3 | 13.5
O=S(=O)(c1cccc2cccnc12)N1CCN(c2ccccn2)CC1 | 19.2 | 7.0 | 6.8 | -1.8 | 1.5 | -38.4 | /
FC(F)(F)c1nnc2c(Sc3ccc(Cl)cc3)nc3ccccc3n12 | 8.3 | 37.4 | 74.2* | 133.2 | 19.9 | 7.9 | 4.5
Cc1ccsc1C(=O)OCC(=O)NCc1ccc2c(c1)OCO2 | 19.5 | -37.8 | -6.6 | -13.4 | 6.0 | -13.7 | /
CCOC(=O)c1ccc(NC(=S)Nc2ccc(C)cc2)cc1 | 4.4 | -145.0 | -18.5 | -9.4 | -34.1 | -16.5 | /
CN(C)CCNc1ccc(-c2nn(C)c(=O)c3ccccc23)cc1[N+](=O)[O-] | 10.5 | -2.1 | 30.2 | 8.0 | 12.1 | 24.6 | /
